CHX counter: counter-screen for Shiga toxin inhibitors: cycloheximide protein synthesis inhibition | cell reporter, cycloheximide protein synthesis inhibition counterscreen | actives 12% (n = 300,000) | max response, %; in the data active means max response mostly above about 13%, no sharp cut-off; inactive means mostly below about 14%; further: read at 38.3 µM for the half of the compounds with a filed dose; 0% is about no effect
Shiga toxin inh: blocks Shiga toxin action in Vero cells. Vero cells, Shiga toxin protein synthesis inhibition reporter. inhibition, % at 38.7 µM. AID 2315. actives 9.2% (n = 290,000); in the data active means inhibition mostly above about 28%, no sharp cut-off; inactive means mostly below about 43%; further: 0% is about no effect
LmPK inh: inhibitors of Leishmania mexicana pyruvate kinase. Potency, µM (highest dose often 57.5 µM), without a hit: at the highest dose activity change, negative = inhibition, most hits filed as inhibitors. purified LmPK, Kinase-Glo ATP luminescence, 1 h. Q27686. actives 0.37% (n = 290,000); further: potency means the concentration at half of the fitted maximal effect; on the % scale 0 is the no-effect control and ±100 the full control effect
Target sequence (Q27686 whole entry, looked up): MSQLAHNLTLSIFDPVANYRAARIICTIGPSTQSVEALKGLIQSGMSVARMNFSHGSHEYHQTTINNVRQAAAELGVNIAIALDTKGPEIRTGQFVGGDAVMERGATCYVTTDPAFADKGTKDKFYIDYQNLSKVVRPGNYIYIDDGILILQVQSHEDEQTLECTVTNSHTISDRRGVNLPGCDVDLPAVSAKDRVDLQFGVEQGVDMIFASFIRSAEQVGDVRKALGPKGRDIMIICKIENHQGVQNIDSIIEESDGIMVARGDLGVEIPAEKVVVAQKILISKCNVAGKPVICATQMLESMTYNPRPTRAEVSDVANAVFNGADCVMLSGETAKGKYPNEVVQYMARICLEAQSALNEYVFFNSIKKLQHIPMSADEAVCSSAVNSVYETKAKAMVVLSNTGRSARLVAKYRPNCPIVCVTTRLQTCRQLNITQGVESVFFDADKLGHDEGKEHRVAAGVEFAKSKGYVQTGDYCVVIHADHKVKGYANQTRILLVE
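qHTS format; LmPK 0.1 nM; substrates PEP 0.5 mM and ADP 0.1 mM. One-hour room-temperature incubation, then coupled luciferase luminescence; 0.5 nM enzyme wells mark activation.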
Tb PYK inh: inhibitors of Trypanosoma brucei pyruvate kinase; Q57TT1; TbPYK enzyme, Kinase-Glo Plus ATP luminescence, 45 min; Potency, µM (series often up to 76.8 µM), for inactives: at the top dose activity, negative = inhibition, most hits filed as inhibitors; actives 0.12% (n = 410,000); AID 624173; further: potency means the concentration at half of the fitted maximal effect; on the % scale 0 is the no-effect control and ±100 the full control effect; nearly all actives have a fitted effect of over 50% in size
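TbPYK + substrate in 50 mM TEA pH 7.2, 100 mM KCl, 10 mM MgCl2, 0.05% BSA, 0.01% Tween-20; cpd pinned; ADP 130 uM final; 45 min RT; Kinase-Glo Plus 10 min; luminescence endpoint.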
Giardia FBPA inh-1: inhibitors of Giardia lamblia fructose-1,6-bisphosphate aldolase | A8B2U2 | purified Giardia FBPA | actives 0.71% (n = 290,000) | Potency, µM (highest dose often 59.6 µM), for the others: at the top dose activity, negative = inhibition, hits mostly inhibitors; further: potency means the concentration at half of the fitted maximal effect; on the % scale 0 is the no-effect control and ±100 the full control effect; nearly all actives have a fitted effect of over 55% in size
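40 nM FBPA preincubated 10 min at RT with compound (up to 57.5 uM final), then substrate plus GAPDH/TPI/NAD/arsenate coupling and diaphorase/resazurin added. Fluorescence read after 20 min at RT, 525/598 nm.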
Sm TGR block: S. mansoni TGR enzyme inhibition; actives 3% (n = 360,000); Potency, µM (series often up to 114 µM), for the others: top-dose activity change, negative = inhibition, most hits filed as inhibitors; purified TGR, DTNB reduction, TNB absorbance 405 nm; further: potency means the concentration at half of the fitted maximal effect; on the % scale 0 is the no-effect control and ±100 the full control effect; nearly all actives have a fitted effect of over 60% in size
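TGR 20 nM + NADPH 100 uM (dispensed conc.), cpd preinc 15 min RT; start with NADPH (500 uM addition) then DTNB (15 mM addition). Kinetic TNB absorbance, 405 nm filter. Four-parameter Hill fit across titration.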
Giardia growth: blocks growth of Giardia lamblia trophozoites; AID 2785; Giardia lamblia trophozoite growth inhibition; actives 5% (n = 1,500); Potency, µM (highest dose often 57.5 µM), for the others: at the highest dose activity change, negative = inhibition, usual class: inhibitors; shares compounds with Giardia FBPA inh-1;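 further: potency means the concentration at half of the fitted maximal effect; trophozoites exposed to compound for 48 h at 37 °C; on the % scale 0 is the no-effect control and ±100 the full control effect; nearly all actives have a fitted effect of over 70% in size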
Mammalian tox: mammalian cytotoxicity of Giardia aldolase inhibitor hits | shares compounds with Giardia FBPA inh-1 | mammalian cell viability counter-screen, qHTS | Potency, µM (titrated, usually from 57.5 µM), for the others: at the highest dose viability change, negative = toxicity, actives largely listed as inhibitors | actives 4% (n = 1,500);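 further: Chinese hamster ovary cells used as mammalian cytotoxicity surrogate; viability measured as cellular ATP by luminescence; potency means the concentration at half of the fitted maximal effect; compound exposure lasted 48 h before reading; on the % scale 0 is the no-effect control and ±100 the full control effect; nearly all actives have a fitted effect of over 60% in size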
Giardia FBPA inh-2: confirmation of Giardia fructose-bisphosphate aldolase inhibitors; purified Giardia aldolase enzyme activity, qHTS; shares compounds with Giardia FBPA inh-1; Potency, µM (highest dose often 57.5 µM), for inactives: at the top dose activity change, negative = inhibition, usual class: inhibitors; actives 5% (n = 1,500); further: potency means the concentration at half of the fitted maximal effect; on the % scale 0 is the no-effect control and ±100 the full control effect; nearly all actives have a fitted effect of over 45% in size
Rabbit FBPA inh: blocks rabbit muscle aldolase in Giardia aldolase selectivity test. shares compounds with Giardia FBPA inh-1. Rabbit muscle FBPA enzyme inhibition, selectivity counter-screen. Potency, µM (highest dose often 57.5 µM), inactives show at the highest dose activity, negative = inhibition, most hits filed as inhibitors. actives 4% (n = 1,500); further: potency means the concentration at half of the fitted maximal effect; on the % scale 0 is the no-effect control and ±100 the full control effect; nearly all actives have a fitted effect of over 60% in size
GAPDH counter: counter-screen for Giardia aldolase inhibitors: GAPDH coupling enzyme; shares compounds with Giardia FBPA inh-1; GAPDH coupling enzyme counterscreen, biochemical, qHTS; Potency, µM (titrated, usually from 57.5 µM), without a hit: at the highest dose activity change, negative = inhibition, usual class: inhibitors; actives 6% (n = 1,500); AID 2795; further: potency means the concentration at half of the fitted maximal effect; on the % scale 0 is the no-effect control and ±100 the full control effect; nearly all actives have a fitted effect of over 55% in size
* marks the source's active call; other numbers are inactive results; u = inconclusive; x = no result given; [ ] = remark or other dose. This excerpt belongs to a sample that is enriched for hits. Unless noted, the call rests on the fitted dose curve; in most records, active means well fitted curve in the direction sought with a large enough effect; inconclusive means small, poorly fitted or top-dose-only effect, or another doubt; inactive means no such curve, though single readings can be large; an effect the other way counts as inactive or inconclusive.

SMILES | CHX counter | Shiga toxin inh | LmPK inh | Tb PYK inh | Giardia FBPA inh-1 | Sm TGR block | Giardia growth | Mammalian tox | Giardia FBPA inh-2 | Rabbit FBPA inh | GAPDH counter
Cc1[nH]n(-c2ccccc2)c(=O)c1N=Nc1cccc([N+](=O)[O-])c1 | 1.0 | -5.9 | 5.3% | 2.7% | 8.91µM* | -6.4% | -37.3%[38.3 µM] | 5.4% | 5.0% | 8.7% | -3.2%
Cn1c(-c2ccc(C#N)cc2)c(C#Cc2ccccc2)c2ccccc21 | x | x | x | 0.2% | x | x | x | x | x | x | x
COc1cc(CN2CCC(C(=O)NC3CCCC3)CC2)cc(OC)c1O | -3.2 | 28.2 | -2.5% | 6.9% | 17.7µM* | 8.91µM* | 7.2% | -11.7% | 3.98µM* | u | u
COc1cccc(NC2=C(C#N)C(=O)NC(c3cccc(OC)c3O)S2)c1 (stereo not drawn) | 19.3* | 60.7 | 1.9% | -8.9% | 15.8µM* | 7.94µM* | u | 3.5% | u | -1.9% | -24.6%
Cc1cc2oc(=O)cc(CN(C)Cc3ccccc3)c2cc1C | x | x | x | 3.1% | x | x | x | x | x | x | x
CNS(=O)(=O)c1cn(CC(=O)N2CCN(c3ccc(C(C)=O)cc3)CC2)cc1S(=O)(=O)NC | x | x | x | -16.0%[15.4 µM] | x | -1.6% | x | x | x | x | x
COc1ccc(/C=N/NC(=O)c2cccc(C(=O)N/N=C/c3ccc(OC)c(OC)c3)n2)cc1OC | -3.3 | -5.0 | -1.6% | 4.5% | 6.5% | 8.2% | x | x | x | x | x
CC(=O)Nc1ccc(CN(C)c2c(C)nc3ccc(C(=O)Nc4ccc(Cl)c(Cl)c4)cn23)cc1 | x | x | x | 3.0% | x | x | x | x | x | x | x
COc1cc(CN2CCN(C(=O)CC(C)C)CC2)cc(OC)c1O | -4.4 | 1.5 | -8.4% | 7.7% | 15.8µM* | 12.6µM* | u | -18.6% | 3.98µM* | u | -6.6%
Cc1c(N=C2C=C(Br)C(=O)C(Br)=C2)c(=O)n(-c2ccccc2)n1C | 4.6 | 14.8 | u | -29.4% | 14.1µM* | 2.82µM* | -12.0%[10.4 µM] | 0.0% | u | -27.2% | u
CC(C)n1c(CN(C)c2ccccc2)nc2ccccc21 | 7.0 | -3.9 | -1.3% | -0.6% | -11.2% | -11.3% | x | x | x | x | x
CS(=O)(=O)c1ncc(Cl)c(C(=O)Nc2ccc3ccccc3c2)n1 | 1.2 | -4.0 | 4.0% | -7.8% | 4.1% | x | x | x | x | x | x
Cc1cc(C)n(NC(=S)NC2CCCC2)c(=O)c1C#N | 1.7 | -3.2 | 0.3% | 1.9% | 17.7µM* | 10.3% | 5.1% | 8.7% | 0.4% | 15.4% | 2.3%
COc1ccc(COCC(O)CN2CCCC(C(F)(F)F)C2)cc1 (stereo not drawn) | -5.0 | -5.2 | -7.2% | x | 11.2µM* | -8.8% | -14.5% | 5.5% | 0.8% | 4.2% | 13.8%
COC(=O)c1ccc(N=Nc2c(C)[nH]n(-c3ccccc3)c2=O)cc1 | 1.5 | -9.9 | 3.5% | 1.1% | 12.6µM* | -17.7% | -24.0% | 17.7% | 7.7% | -2.0% | 7.8%
COC(=O)C1(C(=O)OC)C/C=C\C/C=C\c2ccccc2C1C[N+](=O)[O-] (stereo not drawn) | x | x | x | x | -0.1% | x | x | x | x | x | x
Cn1cc(CN(C(=O)Nc2ccccc2)C2CCCCC2)c2ccccc21 | x | x | x | 0.9% | x | 7.2% | x | x | x | x | x

Bioassay records: PubChem BioAssay, National Center for Advancing Translational Sciences (NCATS)
